Data on 40 molecules can be found in PubChem BioAssay (NCI).

The panel holds about 83,000 compounds, 20% with a hit somewhere; the sample as a whole holds those more often.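 48-hour exposure, single concentration, 96-well plates; percent growth endpoint where 0 means no net growth. Active: below 10.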 Unmarked numbers belong to inactive results. The source made the active and inactive calls.

In the test the test system is OVCAR-4 ovarian. Put plainly: NCI-60 one-dose screen, 48 h (100 = growth as untreated, 0 = no growth, -100 = all killed). The note with it: 10 µM unless noted. On the procedure:
Growth inhibition of the OVCAR-4 human tumor cell line is measured as a screen for anti-cancer activity. Cells are grown in 96 well plates and exposed to the test compound for 48 hours. Compounds are tested at a single concentration, which is 10^-5 M for most compounds. The reported endpoint is percent growth (GI% or GIPRCNT), where numbers from 0 - 100% represent growth inhibition, and numbers from -100% - 0 represent cell death. For example, a value of 40 represents 60% growth inhibition. A value of 0 means no net growth occurred over the course of the experiment. A value of -40 indicates 40% of cells at the beginning of the experiment died by the end of the experiment. A value of -100 means all cells are dead at the end of the experiment.
NCI-60 Human Tumor Cell Lines Screen was performed using the standard one-dose NCI protocol, which is described in more detail at https://dtp.cancer.gov/discovery_development/nci-60/default.htm.
Compounds with GIPRCNT values below 10 were considered active. Activity score was based on GIPRCNT using the following formula: […]
Score is 0 for GIPRCNT values of 100 or above, 50 for GIPRCNT values of 0, and 100 for GIPRCNT values of -100.
As to `C=CC(=O)N[C@H](Cc1ccc(-c2cc(Cl)cc(Cl)c2)cc1)[C@H](O)[C@@H](O)C(=O)O`, the growth is 96.9%.

With `CCN1CCN(C(=O)[C@]23CCC(C)(C)C[C@H]2C2=CC[C@@H]4[C@@]5(C)CC/C(=N/O)C(C)(C)[C@@H]5CC[C@@]4(C)[C@]2(C)CC3)CC1`, the growth is -20.5% (active).

In the case of `CSc1ccc(N(C)c2nc(C)nc3c2CCC3)cc1`, the growth was 38.2%.

Turning to `N#C/C(=C\c1ccc(-c2ccc(F)cc2)o1)c1nc(-c2ccco2)cs1`, the growth is 19.2%.

In the case of `CC1(c2ccccc2)OC1C(=O)O` (stereo not given), the growth was 112%.

Consider `Cc1cc(N2CCCC2)nc(N(CCNc2ccnc3cc(Cl)ccc23)Cc2ccco2)n1`, for which the growth is 38.6%.

As for `Nc1nc2c(c(=O)[nH]1)C(c1ccc3c(c1)OCO3)C=C(C(=O)O)N2` (stereo not given), the growth is 103%.

Take `O=S(=O)(NCCNc1cc(-c2cn(-c3ccccc3)nc2-c2cccc(O)c2)ccn1)c1ccc(Cl)cc1`: the growth was 38.2%.

As to `COc1ccc(C2CC(=O)c3c(nc4ccc(Cl)cc4c3N)C2)cc1` (stereo not given), the growth was 102%.

Regarding `COC(=O)[C@]12CC[C@@H](C)[C@H](C)[C@@H]1C1=CC[C@@H]3[C@@]4(C)C=C(O)C(=O)C(C)=C4CC[C@@]3(C)[C@]1(C)CC2`, the growth was 37.8%.

For the molecule `COc1ccccc1CNc1nc(N)nc2[nH]c3ccc(O)cc3c12`, the growth is 80.2%.

For the molecule `CCC(CC)C(=O)OC(C)COc1ccc(C(C)(C)C)cc1` (stereo not given), the growth was 113%.

For the molecule `COc1ccc2c(c1)c1nc3cc(C)c(C)cc3nc1n2CCN(C)C`, the growth is 19.8%.

For `O=C(NO)c1ccc(Cn2c(=O)n(-c3ccccc3)c(=O)c3ccccc32)cc1`, the growth is 18.7%.

As to `COc1ccc(-c2nc(Nc3ccc(-c4nc5ccccc5[nH]4)cc3)nc(N3CCOCC3)n2)cc1`, the growth is 59.8%.

In the case of `COc1cc(-c2c(C#N)c(-c3cccs3)nc3c2c(-c2ccccc2)nn3-c2ccccc2)ccc1O`, the growth is 83.5%.

With `CC1(C)CC[C@]2(C(=O)Nc3ccccn3)CC[C@]3(C)C(=CC[C@@H]4[C@@]5(C)C/C(=C/c6ccncc6)C(=O)C(C)(C)[C@@H]5CC[C@]43C)[C@@H]2C1`, the growth was 17.1%.

Regarding `CCCCCCCC(=O)SCC/C=C/[C@@H]1CC(=O)NCc2cccc(n2)CN(Cc2ccc3ccccc3c2)CC(=O)N[C@@H](C(C)C)C(=O)O1`, the growth is 66.3%.

Consider `COc1cccc(-c2nn(-c3ccccc3)cc2-c2ccnc(NCCCNS(=O)(=O)c3cccc(F)c3)c2)c1`, for which the growth was 34%.

In the case of `COc1cccc(-c2nn(-c3ccccc3)cc2-c2ccnc(NCCNS(=O)(=O)c3ccc(Cl)cc3)c2)c1`, the growth is 35.9%.

Turning to `CC1(C)C=CC[C@]2(C)[C@H]3CC[C@@H]4[C@H]5[C@H](C(=O)/C=C/c6cccnc6)CC[C@]5(CO)CC[C@@]4(C)[C@]3(C)CC[C@@H]12`, the growth was -14.5% (active).

`Brc1ccc2c(c1)c(-c1nc(-c3c[nH]c4ncccc34)cs1)cn2CCCN1CCCCC1`: the growth was 48.4%.

`Cc1cccc(C)c1NC(=O)CSC(=S)N1CCCCC1`: the growth was 106%.

`Fc1ccc(Nc2nnc(-c3ccc(Cl)cc3)o2)cc1`: the growth was 94.7%.

With `Cn1c(=O)c2c(ncn2CC(=O)Nc2ccc(S(N)(=O)=O)cc2)n(C)c1=O`, the growth is 108%.

Regarding `Clc1ccc(Cn2cc(-c3nc4ccc(Br)nc4n3Cc3ccc(Cl)cc3)c3cccnc32)cc1`, the growth was 87.6%.

Consider `C#CCN=C[C@]12CC[C@@H](C(=C)C)[C@@H]1[C@H]1CC[C@@H]3[C@@]4(C)CCC(=O)C(C)(C)[C@@H]4CC[C@@]3(C)[C@]1(C)CC2`, for which the growth was 53.5%.

As to `COc1ccc(NC(=O)c2ccc3c(c2)nc(-c2cc4ccccc4[nH]c2=O)n3-c2cc(C(C)(C)C)[nH]n2)cc1`, the growth is 86.5%.

Consider `Nc1c(C(=O)Nc2c(Cl)cccc2Cl)sc2nc3c(cc12)CCCC3`, for which the growth is 89.9%.

Regarding `COc1cc2nc(Cl)nc(Nc3cccc(C(=O)/C=C/c4ccc(Cl)cc4)c3)c2cc1OC`, the growth was 70.8%.

`O=c1[nH]ncc(Br)c1Br`: the growth is -100% (active).

Turning to `CCN(CC)CCCCCCNc1ccnc2cc(Cl)ccc12`, the growth is 75.2%.

Consider `CN1CCN(CC#CCn2c3c(c4ccccc42)C[C@]2(C)[C@H]4CC[C@@H]5[C@H]6[C@H]7OC(=O)[C@@]6(CCC7(C)C)CC[C@@]5(C)[C@]4(C)CC[C@H]2C3(C)C)CC1`, for which the growth is 74.1%.

On to `COc1ccc(/C=C2\N=C(c3ccccc3)N(c3cc(OC)c(OC)cc3C(=O)N3N=C(C)CC3=O)C2=O)cc1`, for which the growth was 101%.

In the case of `Fc1ccc(Nc2nc(Nc3ccc(-c4nc5ccccc5[nH]4)cc3)nc(N3CCCC3)n2)cc1`, the growth is 88.6%.

On to `COCCNC1=C(Cl)C(=O)c2ccccc2C1=O`, for which the growth is 93.6%.

As to `CCCCC/C(=C\c1ccccc1)C1OC(C)C(C)O1` (stereo not given), the growth is 108%.

Regarding `Oc1ccc(Nc2ccccc2)cc1`, the growth is 70.5%.

For the molecule `CC(C)(C)c1ccc(OCCCCCCCN2CCNCC2)cc1`, the growth was 54%.

With `COc1ccc(NC(=O)c2ccoc2COc2ccccc2)cc1`, the growth is 101%.
